Two molecules from PubChem BioAssay AID1739 (National Center for Advancing Translational Sciences (NCATS), 2009) can be followed below.

This assay is described as follows: Counterscreen Assay for Enhancers of SMN2 Splice Variant Expression: Modulation of SMN1 Expression. The source says:
NIH Chemical Genomics Center [NCGC] NIH Molecular Libraries Probe Production centers Network [MLPCN] MLPCN Grant: R03 MH084179-01 Assay Submitter (PI): Elliot Androphy NCGC Assay Overview: Spinal muscular atrophy (SMA) is caused by insufficient levels of the survival motor neuron protein SMN. The SMN locus on chromosome 5q13 contains two inverted copies of SMN called SMN1 and SMN2 which are 99% identical at the amino acid level. SMN1 is a fully functional protein and SMN2 skips exon 7 90% of the time. Skipping of exon 7 produces non-functional protein product. 10% of the SMN2 protein includes exon 7 and is fully functional. In the SMA disease state, mutations in the SMN1 locus are the cause of the disease state. Because only 10% of SMN2 is of the fully functional form, it is not sufficient to overcome the deficiency produced by the loss of the SMN1 product. A therapy that either increase the amount of SMN2 product made or to increase the inclusion of exon 7 has been proposed for the treatment of SMA. We have designed an assay to identify small molecules that can increase the amount of functional SMN2 product by appending a luciferase reporter gene after the native SMN2 gene, such that inclusion of exon 7 in the expressed product places the luciferase sequence in frame, thus generating functional luciferase enzyme. […]
For orientation: Counterscreens check selectivity or assay interference.

Results filed as inconclusive are left out. A call without a number means that no potency is given here. Activity calls are given as the source filed them. The call rests on the fitted dose curve; in most records, active means well fitted inhibition curve with a large enough effect; inconclusive means small, poorly fitted or top-dose-only effect; inactive means flat fitted curve, though single readings scatter.

Turning to `CCc1ccc2nc(N3CCC(C(=O)N4CCC5(CC4)OCCO5)CC3)sc2c1`, the Potency result is “inactive”.

For `CC[C@]1(O)CC(O[C@@H]2CC(N(C)C)C(O)C(C)O2)c2c(cc3c(c2O)C(=O)c2c(O)cccc2C3=O)C1C(=O)OC` (some centres not stated), the Potency is 1120 nM (active).
